Pf growth 96h – P. falciparum growth inhibition at 96 hours; P. falciparum luciferase reporter growth, 96 h; Potency, µM (top dose mostly 28.7 µM), usual class: inhibitors; 6.9% of 320,000 active; AID 504834
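Plates of compound plus infected erythrocytes (2% hematocrit, 0.05% parasitemia final) incubate 96 hours, 37 C, 5% CO2. Detection reagent added; reduced luminescence from the parasites' luciferase reporter flags inhibition.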
Pf growth 48h – P. falciparum growth inhibition at 48 hours (one generation); AID 504832; Potency, µM (series often up to 28.7 µM), hits mostly inhibitors; 5.9% of 310,000 active; P. falciparum luciferase growth in erythrocytes, 48 h
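Firefly luciferase activity from engineered P. falciparum reports growth; inhibitors lower the luminescent signal. Cultures contained 2% hematocrit erythrocytes at 0.1% final parasitemia.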
CHX counter – counter-screen for Shiga toxin inhibitors: cycloheximide protein synthesis inhibition; AID 2314; 12% of 300,000 active; cell reporter, cycloheximide protein synthesis inhibition counterscreen; max response, %; in the data active = max response mostly above about 13%, no sharp cut-off; inactive = mostly below about 14%; also: read at 38.3 µM for the half of the compounds with a filed dose
Shiga toxin inh – blocks Shiga toxin action in Vero cells; Vero cells, Shiga toxin protein synthesis inhibition reporter; inhibition, % at 38.7 µM; 9.2% of 290,000 active; AID 2315; in the data active = inhibition mostly above about 28%, no sharp cut-off; inactive = mostly below about 43%
LmPK inh – inhibitors of Leishmania mexicana pyruvate kinase; Q27686; purified LmPK, Kinase-Glo ATP luminescence, 1 h; Potency, µM (top dose mostly 57.5 µM), most hits filed as inhibitors; 0.37% of 290,000 active
Target sequence (Q27686 whole entry, looked up): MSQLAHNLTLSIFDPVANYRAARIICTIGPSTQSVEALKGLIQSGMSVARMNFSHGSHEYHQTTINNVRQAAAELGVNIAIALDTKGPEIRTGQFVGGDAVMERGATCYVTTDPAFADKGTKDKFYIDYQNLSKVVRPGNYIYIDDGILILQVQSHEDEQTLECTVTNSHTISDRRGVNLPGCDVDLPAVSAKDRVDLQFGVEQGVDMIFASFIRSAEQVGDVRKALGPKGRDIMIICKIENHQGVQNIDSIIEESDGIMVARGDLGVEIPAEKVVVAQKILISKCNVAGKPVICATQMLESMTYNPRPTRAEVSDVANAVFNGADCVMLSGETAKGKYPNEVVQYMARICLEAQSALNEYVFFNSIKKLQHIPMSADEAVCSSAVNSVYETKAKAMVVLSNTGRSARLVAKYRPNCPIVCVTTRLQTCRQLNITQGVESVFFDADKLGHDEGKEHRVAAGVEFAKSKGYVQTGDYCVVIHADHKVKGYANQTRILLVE
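0.1 nM LmPK, 0.5 mM PEP, 0.1 mM ADP; 50 mM imidazole pH 7.2, 7 mM MgCl2, 50 mM KCl; 1 h RT. Kinase-Glo luminescence readout, normalized to no-enzyme (full inhibition) and uninhibited wells.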
Large screens that a line does not name were inactive; ! = not active in a repeat. Sampled rows, rich in hits. Any-hit rate of the full collection: about 22%. Unless noted, calls follow the shape of the dose curve; as a rule, active = well fitted inhibition curve with a large enough effect; inconclusive = small, poorly fitted or top-dose-only effect, or another doubt; inactive = no such curve, though single readings can be large or run the other way.

Cc1cccc(NC(=S)NC(=O)C2CC2)c1	Pf growth 96h inconclusive, CHX counter 44.6, Shiga toxin inh 35.5
O=C(Nc1ccc(O)c2c(=O)cc(-c3ccccc3Cl)oc12)c1ccc(F)cc1	CHX counter 88!, Shiga toxin inh 100!
O=C(NCc1ccccc1)c1cc(-n2cnnc2)ccc1Cl	none
CC(C)(C)C(=O)Nc1ccc(C(=O)NNC(=O)c2ccccc2)cc1	Pf growth 96h 13µM, CHX counter 31, Shiga toxin inh 78
O=C(Cn1ncc2c([nH]c3ccccc32)c1=O)NCC1CCN(Cc2ccccc2F)CC1	Pf growth 96h 9.3µM
Cc1cccc2[nH]c(SCC(=O)N3CCOCC3)nc12	Pf growth 96h inconclusive, Shiga toxin inh 108.7
CCS(=O)(=O)N1CCC(C(=O)Oc2ccc(C)c(C)c2)CC1	none
CCC(=O)NC(=S)Nc1ccccc1F	Pf growth 96h inconclusive
NNC(=S)NC1CCCCC1	Pf growth 96h inconclusive, CHX counter 13, Shiga toxin inh 43
CCSc1nnc(-c2ccccc2N)c(=O)[nH]1	Pf growth 96h inconclusive, CHX counter 23.9, Shiga toxin inh 52.5
Cc1ccc2nc3c(cc2c1)CN(Cc1ccco1)C(=NCC1CCCO1)S3 (stereo not given)	Pf growth 96h inconclusive, Pf growth 48h inconclusive
CC1=C(C(=O)OC2CCCCCC2)C(c2ccc(C)o2)C2=C(CCCC2=O)N1 (stereo not given)	Pf growth 48h inconclusive, Shiga toxin inh active
CCOC(=O)c1c(NC(=O)c2ccc(Cl)cc2)csc1C	none
COc1cc(SC)ccc1C(=O)NCCc1ccccc1	CHX counter 49.2, Shiga toxin inh 73.9
CNc1nc(C)c([N+](=O)[O-])c(Nc2ccc(OC)cc2)n1	none
O=C(COc1ccc(-c2nnc(N3CCCCC3)c3ccccc23)cc1)N1CCCCC1	Pf growth 96h 8.28µM, Pf growth 48h 11.7µM
O=C(N/N=C/c1ccncc1)c1ccc(-n2cccc2)cc1	none
NC(=O)[C@H](Cc1cc2ccccc2s1)NC(=O)[C@@H]1CC2(CC(c3cccc(NC(=O)[C@@H]4CCC(=O)N4)c3)=NO2)CN1C(=O)/C=C/Sc1ccccc1 (stereo not given in full)	Pf growth 96h inconclusive, Pf growth 48h 13µM
S=C(NCCCc1ccccc1)NCc1ccccc1	CHX counter 26, Shiga toxin inh 25
COc1cc(OC)cc(C(=O)NCCCNC(=O)c2ccccn2)c1	Pf growth 96h 11.7µM
Cc1cc(Cl)c2oc(C(=O)N(C)Cc3ccon3)c(C)c2c1	CHX counter 48, Shiga toxin inh 95
O=C(c1ccccn1)N1CCN(C(=O)c2ccccn2)CC1	none
O=C(COC(=O)c1ccc(=O)[nH]c1)Nc1cccc(S(=O)(=O)N2CCOCC2)c1	Pf growth 48h inconclusive
Cc1cc(N2CCOCC2)ccc1/C=C1\C(=O)NC(=O)N(c2ccccc2)C1=O	none
O=C(CCc1ccccc1)Nc1ccc2ccccc2n1	Pf growth 96h inconclusive, CHX counter 46.7, Shiga toxin inh 103.8
Cc1ccc(S(=O)(=O)NCCC(=O)Nc2ccncc2)cc1C	none (no result: CHX counter, Shiga toxin inh, LmPK inh)
O=C(Cn1cnc2c(oc3ccccc32)c1=O)N1CCCC1	CHX counter 32, Shiga toxin inh 64
CCC(=O)Nc1nnc(/C=C/c2ccc(OC)cc2)s1	CHX counter 32, Shiga toxin inh 55
C/C(CC(=O)Nc1ccc(Cl)cc1C(F)(F)F)=N\NC(=O)c1ccccn1	CHX counter 40.8, Shiga toxin inh 75.8
COc1ccc(C(CCNCc2ccc(OC)c(OC)c2)c2ccc(F)cc2)cc1 (stereo not given)	Pf growth 96h inconclusive, Pf growth 48h 9.28µM
Cc1ccc(-c2cc(C(=O)O)c3cc(Br)ccc3n2)s1	Pf growth 96h inconclusive, CHX counter 23.4, Shiga toxin inh 41.7
CC1=C(C(=O)c2ccccc2)C(c2ccc(O)cc2)NC(=S)N1 (stereo not given)	Pf growth 48h inconclusive
CCSc1nnc(Nc2ccccc2)s1	CHX counter 34, Shiga toxin inh 90
COc1cccc(NC(=O)Nc2nc(SC(C)(C)C)ns2)c1	Pf growth 48h inconclusive, CHX counter 25 (no result: Shiga toxin inh)
Cc1ccc(N2C(=O)CC(Cc3cccc(C)c3)C2=O)cc1 (stereo not given)	Pf growth 96h 0.294µM
OC(COCC(F)(F)C(F)(F)C(F)(F)C(F)F)Cn1c2ccc(Cl)cc2c2cc(Cl)ccc21 (stereo not given)	Pf growth 96h 0.59µM, Pf growth 48h 1µM
Cc1cc(OCC(O)CNC(C)c2ccccc2)ccc1C(C)C (stereo not given)	Pf growth 96h inconclusive, Pf growth 48h inconclusive
O=C(NC(Cc1ccccc1)C(=O)O)/C(=C\c1ccccc1)NC(=O)c1ccc(Br)o1 (stereo not given)	none
CCCCOC(=O)CSc1nc2c(cc1C#N)C(=O)CC(C)(C)C2	CHX counter 46.6, Shiga toxin inh active
COc1ccc(-c2cc(-c3ccccc3)[n+](C)c(-c3ccccc3)c2)cc1	Pf growth 96h inconclusive, Pf growth 48h inconclusive
COC(=O)c1sc(-c2ccc(Cl)cc2)cc1NC(=O)c1ccccc1C(=O)O	CHX counter 31, Shiga toxin inh 72
COC(=O)Nc1ccc(S(=O)(=O)N2CCCCC2C(=O)O)cc1 (stereo not given)	Pf growth 96h inconclusive
Cc1noc(C)c1CSCC(=O)N(C)CC(=O)Nc1ccccc1C(F)(F)F	none (no result: CHX counter, Shiga toxin inh, LmPK inh)
Cn1c(N)c(C(=O)COC(=O)c2ncc(Cl)c(Cl)c2Cl)c(=O)n(C)c1=O	none
O=C(CCNS(=O)(=O)c1ccccc1F)N1CCN(Cc2ccccc2)CC1	none (no result: CHX counter, Shiga toxin inh, LmPK inh)
COc1ccc(O)c(C(=O)C2c3ccccc3C(=O)N2c2ccc(C)cc2)c1 (stereo not given)	Pf growth 96h 1.47µM, Pf growth 48h inconclusive, CHX counter 44.0, Shiga toxin inh 80.5
Cc1ccc(S(=O)(=O)N2CCN(C(=O)c3cc(S(=O)(=O)N(C)C)ccc3N3CCCC3)CC2)c(C)c1	Pf growth 96h 5.22µM, Pf growth 48h 2.94µM (no result: CHX counter, Shiga toxin inh, LmPK inh)
Cc1c(C(=O)N2CCOCC2)sc2ncnc(N3CCc4ccccc4C3)c12	none
O=C(Nc1cccnc1)C1CCN(S(=O)(=O)c2ccc(Cl)cc2)CC1	none
CCCC(=O)Nc1nc2ccc(NC(=O)c3ccccc3F)cc2s1	CHX counter 20.9, Shiga toxin inh 46.9
CC(C)CC1(C)NC(=O)N(CC(=O)NC(=O)Nc2ccc3c(c2)OCCO3)C1=O (stereo not given)	Pf growth 96h inconclusive, CHX counter 57.6, Shiga toxin inh 48.4
COc1ccc(NC(=O)COc2ccc(C(=O)OCC(=O)N(C(C)C)C(C)C)cc2OC)cc1	none
COCCN(C(=O)COC(=O)CCOc1cccc(C)c1)c1c(N)n(Cc2ccccc2)c(=O)[nH]c1=O	none (no result: CHX counter, Shiga toxin inh, LmPK inh)
CC1CN=C(N(C(=O)Nc2ccccc2)c2ccc(F)cc2)S1 (stereo not given)	Pf growth 96h inconclusive (no result: Pf growth 48h)
